{"source": "the supplement of paper PMC8728848", "binders": {"B1": {"name": "PpFlo1 (Pichia pastoris) (protein)", "chain": "MGSSHHHHHHSSGLVPRGSHMQESGDGDISDSAYACDIDATRYDGFNATIYEFQPGDGRLTRDPVFMSTGYLNRTQLHSITGVTDPGFSIYTPGVPTTTLYGIPNVNWENLLLELKGYFRAEVSGDYGLSLRNIDDSAILFFGKETAFQCCNENSISNEASTDYSLFTIFRQEGDETTNLDSFTYTQYLEAGKYYPVRTFFVNIERHAVFNFTMTLPDGTELTDFHNYIYQFGALDEEQCQA"}}, "test_in_all_cases": "glycan array binding signal (z-score within array); higher = stronger binding", "conditions_in_all_cases": "glycan notation: IUPAC condensed, linker removed", "key": {"[1]": {"target": "Fuc(a1-2)Gal(b1-3)GalNAc(b1-3)Gal", "outline": "(§1)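 The binding signal is a Z-score computed within each array. Data were drawn from 3228 arrays in the Consortium for Functional Glycomics database, restricted to those with a known protein sequence. Scores were averaged over arrays of the same protein sequence at different concentrations or buffers, and over linkers, and negative values can be taken as non-binding.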"}, "Fuc(a1-2)Gal(b1-4)Glc6S": {"target": "Fuc(a1-2)Gal(b1-4)Glc6S", "outline": "as §1"}, "[2]": {"target": "Fuc(a1-2)Gal(b1-4)GlcNAc(b1-3)GalNAc", "outline": "as §1"}, "[3]": {"target": "Fuc(a1-2)Gal(b1-4)[Fuc(a1-3)]GlcNAc(b1-2)Man(a1-3)[Fuc(a1-2)Gal(b1-4)[Fuc(a1-3)]GlcNAc(b1-2)Man(a1-6)]Man(b1-4)GlcNAc(b1-4)[Fuc(a1-6)]GlcNAc", "outline": "as §1"}, "[4]": {"target": "Fuc(a1-2)Gal(b1-4)[Fuc(a1-3)]GlcNAc(b1-3)Gal(b1-4)[Fuc(a1-3)]GlcNAc(b1-3)Gal(b1-4)[Fuc(a1-3)]GlcNAc", "outline": "as §1"}, "[5]": {"target": "Fuc(a1-2)Gal(b1-4)[Fuc(a1-3)]GlcNAc(b1-3)[Neu5Ac(a2-6)Gal(b1-4)GlcNAc(b1-6)]Gal(b1-4)Glc", "outline": "as §1"}, "[6]": {"target": "Fuc(a1-2)[Gal(a1-3)]Gal(b1-4)GlcNAc(b1-6)GalNAc", "outline": "as §1"}, "[7]": {"target": "Fuc(a1-2)[Gal(a1-3)]Gal(b1-4)[Fuc(a1-3)]GlcNAc(b1-3)GalNAc", "outline": "as §1"}, "[8]": {"target": "Fuc(a1-2)[GalNAc(a1-3)]Gal(b1-3)GalNAc(b1-3)Gal(a1-4)Gal(b1-4)Glc", "outline": "as §1"}, "[9]": {"target": "Fuc(a1-2)[GalNAc(a1-3)]Gal(b1-3)GlcNAc(b1-3)GalNAc", "outline": "as §1"}, "[10]": {"target": "Fuc(a1-2)[GalNAc(a1-3)]Gal(b1-4)GlcNAc(b1-2)Man(a1-3)[Fuc(a1-2)[GalNAc(a1-3)]Gal(b1-4)GlcNAc(b1-2)Man(a1-6)]Man(b1-4)GlcNAc(b1-4)GlcNAc", "outline": "as §1"}, "[11]": {"target": "Fuc(a1-2)[GalNAc(a1-3)]Gal(b1-4)[Fuc(a1-3)]GlcNAc(b1-3)GalNAc", "outline": "as §1"}, "[12]": {"target": "Fuc(a1-3)[Gal(b1-4)]GlcNAc(b1-6)[Neu5Ac(a2-3)Gal(b1-3)]GalNAc", "outline": "as §1"}, "[13]": {"target": "Gal(a1-4)Gal(b1-4)GlcNAc(b1-3)Gal(b1-4)Glc", "outline": "as §1"}, "Gal(b1-3)Gal": {"target": "Gal(b1-3)Gal", "outline": "as §1"}, "[14]": {"target": "Gal(b1-3)GalNAc(a1-3)[Fuc(a1-2)]Gal(b1-4)Glc", "outline": "as §1"}, "[15]": {"target": "Gal(b1-3)GalNAc(b1-4)Gal(b1-4)Glc", "outline": "as §1"}, "[16]": {"target": "Gal(b1-3)GlcNAc(a1-3)Gal(b1-4)GlcNAc", "outline": "as §1"}, "[17]": {"target": "Gal(b1-3)[Neu5Ac(a2-6)]GlcNAc(b1-4)Gal(b1-4)Glc", "outline": "as §1"}, "[18]": {"target": "Gal(b1-4)GlcNAc(b1-2)Man(a1-3)[Gal(b1-4)GlcNAc(b1-2)Man(a1-6)]Man(b1-4)GlcNAc(b1-4)[Fuc(a1-6)]GlcNAc", "outline": "as §1"}, "[19]": {"target": "Gal(b1-4)GlcNAc(b1-2)Man(a1-3)[Gal(b1-4)GlcNAc(b1-2)Man(a1-6)][Gal(b1-4)GlcNAc(b1-4)]Man(b1-4)GlcNAc(b1-4)[Fuc(a1-6)]GlcNAc", "outline": "as §1"}, "[20]": {"target": "Gal(b1-4)GlcNAc(b1-2)Man(a1-3)[GlcNAc(b1-4)][Gal(b1-4)GlcNAc(b1-2)Man(a1-6)]Man(b1-4)GlcNAc(b1-4)GlcNAc", "outline": "as §1"}, "[21]": {"target": "Gal(b1-4)GlcNAc(b1-2)Man(a1-3)[Man(a1-6)]Man(b1-4)GlcNAc(b1-4)GlcNAc", "outline": "as §1"}, "[22]": {"target": "Gal(b1-4)GlcNAc(b1-2)[Gal(b1-4)GlcNAc(b1-4)]Man(a1-3)[GlcNAc(b1-4)][Gal(b1-4)GlcNAc(b1-2)Man(a1-6)]Man(b1-4)GlcNAc(b1-4)GlcNAc", "outline": "as §1"}, "[23]": {"target": "Gal(b1-4)GlcNAc(b1-3)Gal(b1-4)GlcNAc(b1-3)[Gal(b1-4)GlcNAc(b1-3)Gal(b1-4)GlcNAc(b1-6)]GalNAc", "outline": "as §1"}, "Gal3S6S(b1-4)GlcNAc6S": {"target": "Gal3S6S(b1-4)GlcNAc6S", "outline": "as §1"}, "Gal6S(b1-3)GlcNAc6S": {"target": "Gal6S(b1-3)GlcNAc6S", "outline": "as §1"}, "Gal6S(b1-4)GlcNAc6S": {"target": "Gal6S(b1-4)GlcNAc6S", "outline": "as §1"}, "[24]": {"target": "GalNAc(a1-3)GalNAc(b1-3)Gal(a1-4)Gal(b1-4)Glc", "outline": "as §1"}, "[25]": {"target": "GalNAc(b1-4)GlcNAc(b1-2)Man", "outline": "as §1"}, "[26]": {"target": "GlcA3S(b1-3)Gal(b1-4)GlcNAc(b1-3)Gal(b1-4)Glc", "outline": "as §1"}}, "note": "The sample as a whole holds a higher share of the strongest signals than the screen did.", "data": [{"binder": "B1", "values": [{"measurement": "glycan array binding signal (z-score)", "setting": "[1]", "value": -0.068}, {"measurement": "glycan array binding signal (z-score)", "setting": "Fuc(a1-2)Gal(b1-4)Glc6S", "value": -0.627}, {"measurement": "glycan array binding signal (z-score)", "setting": "[2]", "value": 9.01}, {"measurement": "glycan array binding signal (z-score)", "setting": "[3]", "value": 0.805}, {"measurement": "glycan array binding signal (z-score)", "setting": "[4]", "value": 0.218}, {"measurement": "glycan array binding signal (z-score)", "setting": "[5]", "value": -0.279}, {"measurement": "glycan array binding signal (z-score)", "setting": "[6]", "value": -0.228}, {"measurement": "glycan array binding signal (z-score)", "setting": "[7]", "value": 1.04}, {"measurement": "glycan array binding signal (z-score)", "setting": "[8]", "value": -0.244}, {"measurement": "glycan array binding signal (z-score)", "setting": "[9]", "value": 3.23}, {"measurement": "glycan array binding signal (z-score)", "setting": "[10]", "value": 2.04}, {"measurement": "glycan array binding signal (z-score)", "setting": "[11]", "value": 7.08}, {"measurement": "glycan array binding signal (z-score)", "setting": "[12]", "value": 3.09}, {"measurement": "glycan array binding signal (z-score)", "setting": "[13]", "value": -0.25}, {"measurement": "glycan array binding signal (z-score)", "setting": "Gal(b1-3)Gal", "value": 0.345}, {"measurement": "glycan array binding signal (z-score)", "setting": "[14]", "value": -0.55}, {"measurement": "glycan array binding signal (z-score)", "setting": "[15]", "value": 3.27}, {"measurement": "glycan array binding signal (z-score)", "setting": "[16]", "value": -0.388}, {"measurement": "glycan array binding signal (z-score)", "setting": "[17]", "value": 0.298}, {"measurement": "glycan array binding signal (z-score)", "setting": "[18]", "value": -0.323}, {"measurement": "glycan array binding signal (z-score)", "setting": "[19]", "value": 0.235}, {"measurement": "glycan array binding signal (z-score)", "setting": "[20]", "value": -0.214}, {"measurement": "glycan array binding signal (z-score)", "setting": "[21]", "value": 1.6}, {"measurement": "glycan array binding signal (z-score)", "setting": "[22]", "value": -0.266}, {"measurement": "glycan array binding signal (z-score)", "setting": "[23]", "value": 0.345}, {"measurement": "glycan array binding signal (z-score)", "setting": "Gal3S6S(b1-4)GlcNAc6S", "value": 1.38}, {"measurement": "glycan array binding signal (z-score)", "setting": "Gal6S(b1-3)GlcNAc6S", "value": 2.66}, {"measurement": "glycan array binding signal (z-score)", "setting": "Gal6S(b1-4)GlcNAc6S", "value": 1.66}, {"measurement": "glycan array binding signal (z-score)", "setting": "[24]", "value": -0.647}, {"measurement": "glycan array binding signal (z-score)", "setting": "[25]", "value": -0.267}, {"measurement": "glycan array binding signal (z-score)", "setting": "[26]", "value": -0.4}]}]}
